According to PMC5540273 (PLoS ONE, 2017):

How the values were obtained:
Conditions in all cases: concentration: 1 μM,replicates: in singlicate; n = 1
[1] = test system: T1, ERK1
T1 construct: gene MAPK3

[2] = test system: T2, ERK2
T2 construct: gene MAPK1

[3] = test system: T3, ERK3
T3 construct: gene MAPK6

[4] = test system: T4, ERK4
T4 construct: gene MAPK4

[5] = test system: T5, ERK5
T5 construct: gene MAPK7

[6] = test system: T6, ERK8
T6 construct: gene MAPK15

[7] = test system: ERN1
[8] = test system: T7, FAK
T7 construct: gene PTK2

[9] = test system: FER
[10] = test system: FES
[11] = test system: FGFR1
[12] = test system: FGFR2
[13] = test system: FGFR3
[14] = test system: FGFR4
[15] = test system: FGR
[16] = test system: FLT1
[17] = test system: FLT3-autoinhibited
[18] = test system: FLT3
[19] = test system: FLT4
[20] = test system: FRK
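Further: KINOMEscan kinase panel screen.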

Structure (SMILES)	%Inh [1]	%Inh [2]	%Inh [3]	%Inh [4]	%Inh [5]	%Inh [6]	%Inh [7]	%Inh [8]	%Inh [9]	%Inh [10]	%Inh [11]	%Inh [12]	%Inh [13]	%Inh [14]	%Inh [15]	%Inh [16]	%Inh [17]	%Inh [18]	%Inh [19]	%Inh [20]
O=C(NOCC1CC1)c1cc(Br)c(F)c(F)c1Nc1ccc(I)cc1Cl	0%	0%	0%	0%	0%	8%	0%	0%	11%	0%	0%	1%	0%	0%	0%	0%	0%	0%	0%	0%
Cn1ccc2ncnc(Oc3ccc(NC(=O)Nc4cccc(C(F)(F)F)c4)c(F)c3)c21	0%	19%	0%	14%	11%	74%	0%	34%	28%	0%	0%	14%	5%	3%	3%	98.9%	38%	98%	99.9%	85%
Cc1cccc2c(-c3ccncc3)c(-c3ccc(F)cc3)nn12.Cl [GW461487]	0%	0%	5%	15%	0%	0%	7%	0%	4%	0%	0%	33%	4%	9%	2%	8%	0%	0%	0%	0%
CCn1c(-c2nonc2N)nc2cncc(CNC3CCNCC3)c21.Cl [SB-747651]	0%	0%	6%	0%	0%	16%	2%	0%	2%	0%	0%	0%	5%	6%	1%	8%	3%	0%	10%	0%
CN1CCN(CCNc2nc3cc(Oc4ccc(NC(=O)Nc5cc(C(F)(F)F)ccc5F)cc4)ccc3[nH]2)CC1.Cl.Cl [GW768504]	0%	0%	0%	0%	0%	69%	0%	11%	20%	9%	6%	0%	0%	0%	0%	90.7%	0%	98.1%	49%	69%
Cc1ccc2c(-c3ccnc(Nc4ccc(C(F)(F)F)cc4)n3)cnn2n1 [GW819776]	19%	3%	22%	0%	0%	99.4%	17%	13%	18%	10%	5%	0%	0%	6%	4%	0%	0%	59%	0%	20%
CC(=O)Nc1nc2cnc(Nc3cc(NC(=O)c4cccc(CC(C)(C)C#N)c4)ccc3C)nc2s1	1%	15%	0%	4%	9%	53%	0%	8%	0%	0%	0%	1%	4%	0%	24%	3%	0%	8%	73%	83%
NC(=O)Nc1sc(-c2ccc(F)cc2)cc1C(N)=O [GW789449]	0%	16%	0%	0%	10%	10%	27%	5%	0%	11%	36%	7%	10%	0%	45%	28%	5%	50%	31%	0%
COc1cccc(OC)c1C(=O)Nc1cccc(-c2nn3ccccc3c2-c2ccnc(Nc3cccc(F)c3)n2)c1 [GSK361065]	1%	6%	1%	9%	2%	3%	10%	1%	24%	20%	11%	0%	0%	0%	23%	32%	0%	49%	27%	16%
O=C(Nc1ccccc1)c1cccc(Oc2ccc3nccn3n2)c1	0%	0%	0%	77%	0%	0%	22%	0%	2%	6%	41%	19%	20%	0%	10%	79%	16%	0%	5%	0%
O=C(Nc1n[nH]c2cc(-c3ccco3)ccc12)C1CC1 [SB-737447]	0%	0%	0%	3%	0%	72%	9%	3%	0%	1%	14%	0%	6%	0%	0%	0%	4%	59%	0%	0%
Cc1cccc(-c2nc(Nc3ccncc3)c3sccc3n2)n1 [GW869641]	5%	18%	3%	26%	0%	2%	32%	2%	9%	7%	16%	0%	7%	8%	11%	26%	14%	41%	15%	1%
NC(=O)c1ccc(-c2cc3ncnc(SCC(=O)O)c3s2)cc1	0%	4%	0%	0%	0%	63%	0%	0%	0%	16%	0%	0%	0%	0%	14%	4%	2%	20%	0%	0%
CCn1c(-c2nonc2N)nc2cncc(Br)c21 [SB-738004]	0%	6%	0%	19%	6%	0%	19%	9%	10%	8%	3%	69%	24%	2%	17%	21%	53%	0%	19%	0%
COc1ccc(Nc2nccc(N3CCC(NC(=O)c4cccc(C#N)c4)C3)n2)cc1 (centres unmarked) [GSK1379730]	1%	26%	0%	0%	0%	30%	0%	0%	27%	0%	13%	19%	4%	6%	0%	24%	0%	18%	22%	0%
O=C(NCC1CC1)c1ccc(-c2cc(C(=O)NC3CC3)ccc2F)cc1 [GW810445]	0%	0%	0%	0%	1%	0%	0%	3%	0%	0%	0%	0%	0%	0%	0%	0%	0%	12%	0%	2%
COC(=O)Nc1nc2cc(Oc3ccc(NC(=O)Nc4cc(C(F)(F)F)ccc4Cl)cc3)ccc2[nH]1.Cl [GW697465]	0%	0%	6%	0%	0%	90.9%	0%	0%	24%	0%	4%	34%	95.8%	1%	13%	98.8%	0%	99.1%	99.4%	91.8%
CS(=O)(=O)c1cccc(CNc2nc(Nc3ccc4c(c3)[C@@H]3C[C@@H]4CNC3=O)ncc2C(F)(F)F)c1	24%	44%	0%	0%	7%	99.6%	17%	100%	93.4%	85%	86%	85%	73%	92.1%	31%	94.4%	75%	99.6%	99.4%	0%
Cn1ccc2ncnc(Oc3ccc(NC(=O)Nc4cnn(C(C)(C)C)c4)c(Cl)c3)c21	19%	4%	0%	1%	7%	25%	26%	0%	0%	13%		14%	1%	0%	10%	97.4%	8%	99.2%	98.3%	70%
CC(C)c1nc(-c2cccc(NS(=O)(=O)c3ccccc3)c2)c(-c2ccnc(Nc3ccc4c(c3)CN(C)CC4)n2)s1 [GSK1649598]	0%	0%	0%	43%	11%	0%	63%	0%	23%	0%	68%	6%	35%	0%	97.4%	98.2%	40%	90.3%	99.6%	98.2%
CSc1nccc(-c2c(-c3ccc(F)cc3)ncn2CCCN2CCOCC2)n1.Cl [SB-217146]	0%	0%	0%	0%	0%	0%	33%	0%	0%	3%	0%	0%	0%	0%	0%	0%	0%	0%	0%	0%

Structure (SMILES)	%Inh [1]	%Inh [2]	%Inh [3]	%Inh [4]	%Inh [5]	%Inh [6]	%Inh [7]	%Inh [8]	%Inh [9]	%Inh [10]	%Inh [11]	%Inh [12]	%Inh [13]	%Inh [14]	%Inh [15]	%Inh [16]	%Inh [17]	%Inh [18]	%Inh [19]	%Inh [20]
CC(C)S(=O)(=O)N1CCN(Cc2ccc3c(c2)nc(NC(=O)c2ccsc2)n3C[C@H](O)c2ccccc2)CC1 [GW635815]	0%	0%	1%	0%	0%	0%	4%	29%	39%	15%	12%	16%	0%	8%	74%	71%	90.4%	98%	0%	3%
Cc1n[nH]c2cc(Nc3ccnc(Nc4cccc(CN5CCOCC5)c4)n3)ccc12 [GW682569]	0%	0%	0%	22%	7%	0%	24%	0%	8%	0%	15%	0%	32%	0%	49%	70%	18%	68%	65%	0%
CC(=O)Nc1ccc(-c2cc3ncnc(SCC(=O)O)c3s2)cc1	0%	9%	0%	0%	0%	27%	10%	1%	0%	14%	27%	15%	0%	0%	21%	5%	33%	39%	0%	0%
Cc1ccc(CC(=O)N2CCc3cc(-c4cn(C)c5ncnc(N)c45)ccc32)cc1 [GSK2634758]	12%	6%	0%	0%	0%	0%	11%	0%	19%	0%	14%	14%	2%	0%	37%	32%	0%	40%	0%	0%
Cl.c1ccc(Oc2ccc(Nc3ccnc4cc(-c5ccc(CN6CCNCC6)o5)ccc34)cc2)nc1 [GW567142]	0%	0%	0%	30%	0%	0%	0%	9%	4%	0%	0%	0%	0%	0%	74%	8%	41%	90.4%	6%	7%
CC(=O)c1c(-c2ccncc2)[nH]c(-c2ccncc2)c1C [GW493036]	3%	0%	0%	0%	0%	96.5%	0%	0%	2%	0%	0%	0%	0%	9%	27%	10%	0%	0%	0%	0%
CNC(=O)c1ccccc1Nc1nc(Nc2cccc(CS(C)(=O)=O)c2)ncc1C.O=CO [GSK1520489]	46%	60%	35%	35%	0%	80%	58%	99.9%	96%	38%	99.9%	99.3%	99.8%	94.6%	99.2%	98.2%	89%	99.1%	100%	98.2%
Cn1ccc2ncnc(Oc3ccc(NC(=O)Nc4cc(C(C)(C)C)on4)c(Cl)c3)c21	9%	5%	8%	9%	6%	65%	49%	0%	0%	25%		72%	23%	73%	32%	97.6%	15%	99.9%	99.8%	96.3%
COc1cc(Nc2nccc(N3CCC(NC(=O)c4cccc(C#N)c4)C3)n2)cc(OC)c1OC (centres unmarked) [GSK1379751]	0%	0%	3%	0%	0%	0%	0%	0%	0%	0%	0%	0%	5%	7%	37%	0%	0%	44%	11%	0%
C[C@@H](Oc1cc(-n2cnc3ccc(-c4ccncc4)cc32)sc1C(N)=O)c1ccccc1Cl [GSK483724]	5%	0%	0%	0%	0%	55%	3%	0%	39%	4%	11%	6%	29%	15%	27%	35%	6%	53%	37%	14%
C[C@@H](Oc1cc(-n2cnc3cc(-c4cnn(C)c4)ccc32)sc1C(N)=O)c1ccccc1Cl [GSK580432]	0%	0%	10%	10%	0%	64%	3%	0%	38%	18%	91.9%	89%	92.7%	38%	72%	87%	28%	99.4%	99.8%	12%
COc1cc2nccc(Nc3ccc(Oc4ccccc4)cc3)c2cc1OC.Cl [GI261656]	0%	0%	17%	0%	0%	0%	29%	0%	33%	0%	0%	0%	1%	0%	95.5%	20%	0%	69%	50%	66%
CN(c1cccc(CNc2nc(Nc3ccc4c(c3)CC(=O)N4)ncc2C(F)(F)F)c1)S(C)(=O)=O	3%	41%	0%	0%	18%	79%	11%		65%	62%	26%	31%	11%	0%	25%	35%	39%	98.7%	38%	0%
Cc1ccc(C(=O)Nc2ccc(Oc3ccc4nc(NC(=O)C5CC5)cn4c3)c(F)c2)c(=O)n1-c1ccccc1	0%	0%	0%	0%	0%	34%	0%	3%	75%	48%	0%	23%	11%	1%	91%	67%	62%	98.5%	100%	64%
Cn1ccc2ncnc(Oc3ccc(NC(=O)Nc4ccnc(C(F)(F)F)c4)c(Cl)c3)c21	0%	0%	0%	0%	0%	0%	11%	0%	0%	10%		5%	0%	0%	2%	94.5%	0%	64%	97.4%	2%
Nc1nccc(-c2ccc3c(N)n[nH]c3c2)n1 [GSK1034945]	0%	0%	0%	8%	0%	49%	0%	0%	0%	0%	0%	0%	0%	12%	15%	6%	2%	0%	11%	0%
Cn1ccc2ncnc(Oc3ccc(NC(=O)Nc4cncc(C(F)(F)F)c4)c(Cl)c3)c21	0%	0%	0%	0%	0%	0%	0%	0%	0%	0%		0%	0%	0%	0%	94.5%	0%	95.7%	99.7%	72%
c1ccc(Oc2ccc(Nc3ccnc4ccc(-c5ccccn5)cc34)cc2)cc1 [GW407034]	0%	83%	4%	0%	0%	31%	0%	0%	18%	0%	0%	34%	25%	4%	69%	14%	0%	0%	3%	38%
COc1cccc(C2=C(Nc3cccc(Cl)c3)C(=O)NC2=O)c1 [SB-341556]	3%	0%	0%	17%	0%	71%	10%	0%	0%	0%	21%	23%	29%	15%	5%	13%	4%	0%	15%	16%
C[C@@H](Oc1cc(-n2cnc3cc(-c4ccncc4)ccc32)sc1C(N)=O)c1ccccc1Cl [GSK479719]	0%	0%	0%	0%	0%	85%	16%	0%	13%	18%	46%	57%	71%	34%	40%	54%	24%	97.3%	97.1%	15%
